Reference: PubChem BioAssay AID588819 (The Scripps Research Institute Molecular Screening Center, 2011)
The campaign covered roughly 360,000 compounds. About 320 (0.089%) were called active. Rule as the data show it: active = activation above about 19% (passing the limit was not always enough); inactive = the rest. The entries come from a sample that favours actives as a whole.

biological target: Muscarinic acetylcholine receptor M1 (Homo sapiens) (UniProt P11229); experiment: CHRM1 PAMs potentiating acetylcholine calcium signal – CHO-K1 cells, Fluo-8 calcium fluorescence, 1536-well, primary screen (AID 588819); conditions: CHO-K1 hM1, Fluo-8 calcium fluorescence, ACh EC20; at 3 µM; stronger effect = higher value; 0% = ACh EC20, 100% = maximal ACh
Sequence (P11229 whole entry, looked up): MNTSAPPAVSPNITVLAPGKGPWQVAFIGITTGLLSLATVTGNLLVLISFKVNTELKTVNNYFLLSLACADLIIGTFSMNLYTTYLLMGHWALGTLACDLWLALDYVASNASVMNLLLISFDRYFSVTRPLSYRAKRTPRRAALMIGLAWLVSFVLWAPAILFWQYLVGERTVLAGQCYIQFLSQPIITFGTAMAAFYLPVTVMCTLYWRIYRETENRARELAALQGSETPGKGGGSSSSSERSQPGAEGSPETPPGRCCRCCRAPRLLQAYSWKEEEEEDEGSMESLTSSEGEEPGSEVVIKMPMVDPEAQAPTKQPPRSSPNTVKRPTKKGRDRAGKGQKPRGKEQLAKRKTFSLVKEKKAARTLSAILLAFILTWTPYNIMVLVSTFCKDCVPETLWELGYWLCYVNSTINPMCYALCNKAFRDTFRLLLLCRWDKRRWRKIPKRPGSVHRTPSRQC

activation, inactive:
O=C(CCc1ccccc1)Nc1ccnn1C1CCN(Cc2ccc(OCCO)cc2)CC1 -2.48%, CCCC1NC(=O)NC(C)=C1C(=O)OCC (configuration not stated) 3.33%, O=C1N[C@@H](Cc2ccccc2)C(=O)N2[C@H]1C[C@]1(Br)c3ccccc3N(S(=O)(=O)c3ccccc3)[C@H]21 7.1%, Cc1ccc2nc(SCC(=O)N3CCN(c4ccccc4)CC3)nc(=O)n2c1 3.95%, CCc1cccc(C)c1NS(=O)(=O)c1c(C)nc2sccn2c1=O 4.98%, Oc1cccc(C2c3[nH]c4ccccc4c3CCN2Cc2cnn(-c3ccccc3)c2)c1 (configuration not stated) -6.09%, COc1ccccc1OCC(=O)OCn1c(SC)nnc(C)c1=O 2.31%, COc1ccc(CCNC(=O)C2CCCN(Cc3nc(-c4cccc(Cl)c4)oc3C)C2)cc1OC (configuration not stated) 4.43%, COc1ccc(CNC(=O)C2CCN(S(=O)(=O)N3CCOCC3)CC2)cc1 5.85%, O=C(C(NS(=O)(=O)c1cccc2nsnc12)c1ccccc1)N1CCN(c2ccccn2)CC1 (configuration not stated) -10.2%, CCOC(=O)c1sc(/N=C/C2=C(O)CC(C)(C)CC2=O)c(C(=O)OCC)c1C 2.16%, CCOc1cc(C(=O)Nc2ccc(S(=O)(=O)Nc3cnc4ccccc4n3)cc2)cc(OCC)c1OCC 7.77%, O=C(c1ccco1)N1CCN(C(=O)C2CC(c3ccc(Cl)c(Cl)c3)=NO2)CC1 (configuration not stated) 1.62%, CSCCC(NC(=O)c1ccco1)C(=O)Nc1cc(C)ccn1 (configuration not stated) 3.47%, COCCn1c(SCC(=O)Nc2ccc3c(c2)CCC3)nc2ccccc2c1=O 5.21%, CCC(=O)N1CCCC1(C)C(=O)Nc1ccc2c(c1)CCN2C(C)=O (configuration not stated) 8.84%, CN(C(=O)c1cccc(NC(=O)Cc2ccc(NC(=O)C3CCN(C(=O)C4CCCCC4)CC3)cc2)c1)C1CCC1 0.54%, Cc1ccc(S(=O)(=O)N2CCOCC2)cc1NC(=O)CSc1nnc(N)s1 3.59%, CCC1(CC)C(=O)C2=C3C1[C@H](C(=O)OC)C=C(C(=O)OC)C[C@H]3[C@H]1C(=O)N(Cc3ccccc3)C(=O)[C@H]1[C@H]2C (some centres not stated) -6.86%, O=C(O)C1CCN1C1CCCCC1 (configuration not stated) 3.48%, CCOP(=O)(OCC)C(Nc1ccc([N+](=O)[O-])cc1)c1ccc(Cl)cc1 (configuration not stated) -2.85%, Cc1cc(=O)oc(C)c1C(=O)Nc1cnc2ccccc2c1 1%, Cc1ccc(-c2csc(N3CCN(c4cc5c(cc4Cl)nc(-c4ccncc4)n5CCOCCO)CC3)n2)cc1 21.4%, O=C(NCC(O)c1nc2ccccc2[nH]1)c1ccc(Br)cc1 (configuration not stated) -1%, CC(=O)c1ccc(S(=O)(=O)Nc2ccc(-c3ccc4nncn4n3)cc2)cc1 7.59%, CN=C(Nc1cccc(S(=O)(=O)N2CCOCC2)c1)c1ccccc1 -5.57%, CC(Oc1ccc(F)cc1)C(=O)N1CCN(c2ncccn2)CC1 (configuration not stated) 0.98%, COc1cc2c(cc1OC)C(C(=O)NCc1ccco1)C1c3ccccc3CCN1C2=O (configuration not stated) 3.09%, ONC(=Nc1ccccc1)c1ccccc1Cl 2.82%, O=c1c2c(ncn1Cc1ccccc1)nc1n2CCC1 7.79%, Cc1c(Cl)cnc(NC(=O)COC(=O)C2CCCC2)c1Cl 4.9%, CC(=O)NC(Cc1ccc(F)c(F)c1)C(=O)NC1CCN(c2nnnn2-c2ccccc2)CC1 (configuration not stated) 1.64%, Cc1ccc(S(=O)(=O)N(CCc2ccccc2)c2ccc3c(c2)C2CC3CCN2C(=O)OCc2ccccc2)cc1 (configuration not stated) 10.4%, CCn1c(SC(C)C(=O)Nc2ccc(N3CCOCC3)cc2)nnc1-c1ccco1 (configuration not stated) 5.42%, Cc1ccc(-n2c(CNc3ccc(F)cc3)nnc2SCC(=O)N2CCOCC2)cc1 7.13%, CSc1ccc(CNCCN2CCOCC2)cc1 -5.22%, Nc1nnnn1/N=C/c1cccc(Br)c1 11.8%, Cc1ccccc1S(=O)(=O)NC(=O)C1(C)CCN1C(=O)Cc1ccc(Cl)cc1Cl (configuration not stated) 4.98%, CC1CN/C(=C\C(=O)c2ccc(Br)cc2)C(=O)N1 (configuration not stated) 5.69%, Cc1cccc(N2CC(C)Cn3c2nc2c3c(=O)n(CC(=O)OCc3ccccc3)c(=O)n2C)c1 (configuration not stated) 6.13%, CC(OC(=O)c1ccccc1OCc1ccc(Cl)cc1)C(N)=O (configuration not stated) -0.86%, C/C(=N/NC(=O)c1ccncc1)c1ccc2c(c1)OCO2 6.79%, CCC(C)[C@H](NC(=O)N1CCn2c1nc1ccccc12)C(=O)NCc1ccc(OC)cc1 (some centres not stated) 0.16%, CCCSC(=S)NC1CCS(=O)(=O)C1 (configuration not stated) 0.86%, CC(NC(=O)C(C)(C)C)C(c1cccs1)N1CCN(Cc2ccccc2)CC1 (configuration not stated) -8.56%, COc1ccc(Cl)cc1NC(=O)COc1ccc2c(c1)OCO2 7.62%, CS(=O)(=O)N(CC(=O)NC1CCCC1)Cc1ccc(F)cc1 0.34%, O=C(C1CCN(C2CCN(Cc3ccc4cc(F)ccc4n3)CC2)CC1)N1CCCC1 8.71%, COCCCNC(=O)C1CC(=O)N(c2ccc(C)cc2)C1 (configuration not stated) 1.45%, O=C(Nc1ccccc1C(=O)NCCCn1ccnc1)c1ccc(Cl)cc1Cl 7.21%, Cc1ccc(NS(=O)(=O)c2c(C)[nH]c(=O)[nH]c2=O)cc1C 6.73%, Cc1n[nH]c(C)c1S(=O)(=O)N1CCCC(C(=O)Nc2ccc(Br)cc2)C1 (configuration not stated) 3.06%, C=CCn1c2ccccc2c2nnc(SCc3[nH]c(=O)[nH]c3C(=O)CCCCC(=O)OCC)nc21 -3.32%, CC(C)CCNC(=O)C1CCCN(S(=O)(=O)c2ccc(F)cc2)C1 (configuration not stated) 3.91%, O=C(O)CN1C(=O)CC(Cc2ccccc2)C1=O (configuration not stated) 11.7%, O=C(Nc1ccc(S(=O)(=O)Nc2ncccn2)cc1)c1cncc(Br)c1 0.19%, O=C(O)c1ccc(NN=CC2=C(N3CCOCC3)/C(=C/c3ccccc3)CC2)cc1 1.33%, CCCn1c(=O)c2c(C(F)(F)F)cc(-c3cccs3)nc2n(CCC)c1=O 1.78%, O=C(N/C(=C\c1ccc(O)cc1)C(=O)N1CCCCC1)c1ccccc1 -7.21%, O=C(O)Cc1csc(NC(=O)CSc2nnnn2-c2ccc(O)cc2)n1 11.2%, COc1ccc(S(=O)(=O)N2CCN(C(=S)NCC3CCCO3)CC2)cc1OC (configuration not stated) 2.58%, Cc1cccc(Nc2ccccc2C(=O)NCc2ccco2)c1C -3.33%, CCn1c(-c2cccnc2Cl)nc2cc(C)c(C)cc21 2.37%, COc1ccc(C)cc1NC(=O)CN(C)S(=O)(=O)c1ccc2c(c1)n(C)c(=O)c(=O)n2C 11.7%, O=C(NNS(=O)(=O)c1c(F)cc(F)c(Cl)c1F)C12CC3CC(CC(C3)C1)C2 -10.7%, CC(=O)c1cccc(NC(=O)C2CCCN2S(=O)(=O)c2cccc3nsnc23)c1 (configuration not stated) -0.71%, COC(=O)c1ccc(C(=O)Nc2cc(Cl)ccc2Cl)cc1NC(=O)c1ccccc1C 7.99%, CC(=O)Nc1ccc(NC(=O)C(C)OC(=O)C2CC(=O)N(CCc3ccccc3)C2)cc1 (configuration not stated) 4.72%, O=C(CCNc1n[nH]c(=O)[nH]c1=O)N/N=C\c1ccc(Br)cc1 17.3%

activation, active:
CN(CC(=O)Nc1cccc(F)c1)C(=O)CC1CCCC1 29.7%, Cc1ccc(-c2cc(C(=O)N/N=C/C=C/c3ccco3)c3ccccc3n2)cc1C 21.5%, COc1ccc(NC(=O)c2cnc(NS(=O)(=O)c3ccccc3)nc2)cc1 29.7%, CN(C)c1ccnc2sc3c(=O)n(Cc4ccccc4)cnc3c12 23.4%, O=C(c1ccco1)N1CCN(C(=O)C2CC(c3ccc(F)cc3)=NO2)CC1 (configuration not stated) 25.8%, C/C(=N/NC(=O)c1ccn(C)n1)c1ccncc1 33.2%, CCCCNCc1ccc(SC)cc1 25.2%, COc1ccccc1NC(=O)C1CCCN1S(=O)(=O)c1ccc(Cl)cc1 (configuration not stated) 28.2%
